Several values for one entry are separate records, joined by “and”; a condition that tells them apart may be missing. Identical values can stand only once. A structure can be active in one record and inactive in another. Activity calls are given as the source filed them. The calls were made as follows: active = hit-call score of the fitted dose curve at least 0.9, where 1 is the maximum; inactive = score below 0.9.

The source of these data is PubChem BioAssay (EPA / NIEHS).

A short description of experiment [1]: APR_HepG2_CellLoss_72hr: Apredica 72-hour HepG2 Assay for Cell Loss (AID 2282915). The conditions noted are these: high-content imaging. The essentials:
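HepG2 cells were exposed for 72 hr to compounds at 0.39–200 uM (ten concentrations, duplicate) in 0.5% v/v final DMSO. Nuclei were stained with Hoechst 33342 after 3.7% formaldehyde fixation, imaged at 20x, and counted; fits bidirectional versus DMSO.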

A short description of experiment [2]: APR_HepG2_P-H2AX_72hr: Apredica 72-hour HepG2 Assay for H2AX Phosphorylation (AID 2282916).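 Also: phospho-histone H2A.x immunostain intensity per cell marking DNA damage.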 The conditions noted are these: imaging, actives raise or lower the signal. The essentials:
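Human hepatoma HepG2 cells are dosed across ten concentrations (0.39 to 200 uM, 0.5% v/v DMSO) and incubated 72 hr. Phospho-histone H2A.x is then detected by antibody staining alongside c-Jun and Hoechst, and quantified by automated fluorescence imaging.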

Experiment [3] can be described thus: APR_HepG2_MitoMembPot_72hr: Apredica 72-hour HepG2 Assay for Mitochondrial Membrane Potential (AID 2282917). The conditions noted are these: imaging, actives raise or lower the signal. The gist of the method: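 HepG2 cells exposed 72 h to compounds at 0.39–200 uM (0.5% v/v DMSO, duplicates); MitoTracker Red CMXRos 250 nM loaded 30 min before 3.7% formaldehyde fixation, imaged by HCS fluorescence. Bidirectional fit versus DMSO.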

A short description of experiment [4]: APR_HepG2_MitoticArrest_72hr: Apredica 72-hour HepG2 Assay for Mitotic Arrest (AID 2282918). To be noted: high-content imaging, actives raise or lower the signal. The gist of the method: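 High-content imaging of fixed human HepG2 cells after 72 h compound exposure (0.39–200 uM, duplicates, 0.5% DMSO); mitotic arrest scored from phospho-histone H3 and nuclear Hoechst staining relative to DMSO.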

Experiment [5] in a line: APR_HepG2_MicrotubuleCSK_72hr: Apredica 72-hour HepG2 Assay for Microtubule CSK Stabilty (AID 2282919). The conditions noted are these: HepG2 microtubule cytoskeleton, high-content imaging, actives raise or lower the signal. The gist of the method:
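Ten-point dosing (0.39–200 uM, 0.5% DMSO) of HepG2 for 72 hr, with taxol as the cytoskeletal positive control. The cells were formaldehyde-fixed and then stained with alpha-tubulin/Cy5 and Hoechst. Imaging at 20x used a −2 um Z offset for tubulin.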

The nature of experiment [6]: APR_HepG2_P-H2AX_24hr: Apredica 24-hour HepG2 Assay for H2AX Phosphorylation (AID 2282920). The conditions noted are these: high-content imaging, actives raise or lower the signal. The gist of the method:
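High-content imaging of phospho-histone H2A.x immunofluorescence, nuclei counterstained with Hoechst 33342, in fixed HepG2 cells. Compounds ran 0.39–200 uM in duplicate for 24 h, final DMSO 0.5%. Signal change fitted both directions against DMSO.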

A short description of experiment [7]: APR_HepG2_StressKinase_72hr: Apredica 72-hour HepG2 Assay for Stress Kinase (AID 2282921). The conditions noted are these: HepG2 stress kinase (phospho-c-Jun) imaging, actives raise or lower the signal. The gist of the method:
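After a 72 h compound treatment spanning 0.39 to 200 uM, formaldehyde-fixed cells are labelled for phosphorylated c-Jun and nuclei, imaged by automated fluorescence microscopy, and activity is fitted in both directions relative to DMSO controls.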

Experiment [8] is described as follows: APR_HepG2_StressKinase_24hr: Apredica 24-hour HepG2 Assay for Stress Kinase (AID 2282922). To be noted: HepG2 stress kinase (phospho-c-Jun) imaging, actives raise or lower the signal. The gist of the method:
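After 24 hr compound treatment (up to 200 uM, final DMSO 0.5% v/v), HepG2 cells are fixed and multiplex-labeled; phospho-c-Jun intensity is captured by high-content fluorescence imaging and analyzed relative to DMSO.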

A short description of experiment [9]: APR_HepG2_p53Act_72hr: Apredica 72-hour HepG2 Assay for p53 Activation (AID 2282923).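 Also: average cellular p53 protein immunofluorescence intensity in HepG2 cells.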 To be noted: high-content imaging, actives raise or lower the signal. The essentials: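 Imaging-based endpoint: after 72 hr compound exposure (up to 200 uM, 0.5% DMSO), fixed and permeabilized monolayers were labelled with anti-p53 antibody and imaged; signal change in either direction was fitted relative to DMSO controls.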

Experiment [10] can be described thus: APR_HepG2_MitoMass_72hr: Apredica 72-hour HepG2 Assay for Mitochondrial Mass (AID 2282924).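 Also: MitoTracker Red CMXRos stain intensity per cell imaged as mitochondrial mass.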 To be noted: high-content imaging, actives raise or lower the signal. The essentials:
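Steps: treat HepG2 72 hr (0.39–200 uM, duplicate wells); load MitoTracker Red CMXRos, 250 nM, 30 min; fix with 3.7% formaldehyde, permeabilise with 0.5% Triton X-100; capture images, nuclei via Hoechst 33342; fit bidirectionally against DMSO.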

What is called AC50 is the concentration giving half of the maximal activity seen. For `COc1ccc(C(c2ccc(OC)cc2)C(Cl)(Cl)Cl)cc1`, the AC50 in experiment [1] is 72.7 µM (active); in [2] it was 98.2 µM (active); in experiment [4], 65 µM (active); in [5], 71 µM (active); in experiment [9] it was 76.4 µM (active). In addition, the outcome in experiment [3], in experiment [6], in experiment [7], in experiment [8] and in experiment [10] was inactive.
In the case of `CCOP(=S)(OCC)SCn1c(=O)oc2cc(Cl)ccc21`, the AC50 in [1] is 61.4 µM (active); in experiment [5], 99.8 µM (active). The compound was classed as inactive in experiment [2], in experiment [3], in experiment [4], in experiment [6], in experiment [7] and in experiment [8]. Moreover, the outcome in [9] and in experiment [10] was inactive.
For the compound `COc1nc(NC(C)C)nc(NC(C)C)n1`, the outcome in experiment [1], in experiment [2], in experiment [3], in experiment [4], in experiment [5] and in [6] was inactive. The result in experiment [7], in experiment [8], in experiment [9] and in [10] was inactive.
Take `COC(=O)C=C(C)OP(=O)(OC)OC`: the outcome in experiment [1], in [2], in [3], in experiment [4], in [5] and in [6] was inactive. The compound was classed as inactive in experiment [7], in experiment [8], in experiment [9] and in experiment [10].
On to `CCc1nn(C)c(C(=O)NCc2ccc(C(C)(C)C)cc2)c1Cl`, for which the concentration at half-maximal activity (AC50) was 20.7 µM (active) in experiment [1], 0.0488 µM (active) in [5] and 100 µM (active) in experiment [6]. The call in experiment [2], in experiment [3], in experiment [4], in experiment [7], in experiment [8] and in experiment [9] was inactive. Further, the call in experiment [10] was inactive.
Consider `Cc1ccc(-c2c(Cl)nc(C#N)n2S(=O)(=O)N(C)C)cc1`, for which the figures for the AC50 in experiment [1], in experiment [2] and in experiment [5] were 65.4 µM (active), 104 µM (active) and 65.3 µM (active), respectively. Further, the result in experiment [3], in experiment [4], in [6], in experiment [7], in experiment [8] and in experiment [9] was inactive. In addition, in experiment [10], the compound was called inactive.
Take `CC1COC(Cn2cncn2)(c2ccc(Oc3ccc(Cl)cc3)cc2Cl)O1` (stereo not given): the concentration at half-maximal activity (AC50) in experiment [1] is 10.6 µM (active); in [3], 52.6 µM (active); in [5], 32.6 µM (active); in experiment [10] it was 60.6 µM (active). In addition, the call in experiment [2], in [4], in experiment [6], in experiment [7], in [8] and in experiment [9] was inactive.
With `CCON=C(CC)C1=C(O)CC(c2c(C)cc(C)cc2C)CC1=O` (stereo not given), the compound was called inactive in [1], in [2], in experiment [3], in experiment [4], in experiment [5] and in experiment [6]. Further, the compound was called inactive in experiment [7], in experiment [8], in [9] and in experiment [10].
Regarding `C=CC1(C)OC(=O)N(c2cc(Cl)cc(Cl)c2)C1=O` (stereo not given), the compound was called inactive in experiment [1], in experiment [2], in experiment [3], in experiment [4], in [5] and in experiment [6]. The result in [7], in experiment [8], in experiment [9] and in experiment [10] was inactive.
On to `CN(C)C(=S)SSC(=S)N(C)C`, for which the concentration at half-maximal activity (AC50) in experiment [1] was 0.153 µM (active); in experiment [2] it was 0.0895 µM (active); in experiment [4] it was 19.8 µM (active); in [5] it was 3.39 µM (active); in experiment [6], 1.78 µM (active). For the same compound, the compound was classed as inactive in experiment [3], in experiment [7], in experiment [8], in [9] and in experiment [10].
Take `OC(c1ccc(Cl)cc1)(c1cncnc1)c1ccccc1Cl` (stereo not given): the half-maximal activity concentration (AC50) is 10.4 µM (active) in experiment [1] and 167 µM (active) in experiment [5]. The compound was called inactive in experiment [2], in experiment [3], in [4], in experiment [6], in experiment [7] and in experiment [8]. Further, the result in experiment [9] and in [10] was inactive.
For the compound `CNC(=O)ON=CC(C)(C)SC`, the call in experiment [1], in experiment [2], in [3], in experiment [4], in [5] and in experiment [6] was inactive. Besides, the compound was classed as inactive in [7], in experiment [8], in [9] and in experiment [10].
As to `CCCCC(CC)COC(=O)c1ccccc1C(=O)OCC(CC)CCCC` (stereo not given), the outcome in [1], in experiment [2], in [3], in [4], in experiment [5] and in experiment [6] was inactive. The compound was classed as inactive in experiment [7], in [8], in [9] and in [10].
On to `CCOC(=O)CC(SP(=S)(OC)OC)C(=O)OCC` (stereo not given), for which, in experiment [1], the AC50 is 109 µM (active). Moreover, the outcome in experiment [2], in experiment [3], in experiment [4], in [5], in experiment [6] and in experiment [7] was inactive. Also, the compound was called inactive in experiment [8], in [9] and in experiment [10].
Regarding `N#Cc1nn(-c2c(Cl)cc(C(F)(F)F)cc2Cl)c(N)c1S(=O)C(F)(F)F` (stereo not given), the AC50 is 63.1 µM (active) in experiment [1]; 34.9 µM (active) in experiment [2]; 179 µM (active) in experiment [5]; 107 µM (active) in experiment [6]; 105 µM (active) in experiment [7]. Also, the compound was called inactive in experiment [3], in [4], in [8], in experiment [9] and in experiment [10].
`CO/C=C(/C(=O)OC)c1ccccc1Oc1cc(Oc2ccccc2C#N)ncn1`: the AC50 in [2] is 53.2 µM (active) and 42.2 µM (active); in [3], 164 µM (active); in experiment [4], 13.9 µM (active) and 24.7 µM (active) and 31 µM (active); in experiment [7], 36 µM (active); in experiment [9] it was 50.7 µM (active) and 53 µM (active) and 50.6 µM (active); in [10], 1.68 µM (active) and 3.44 µM (active). Further, the result in experiment [2], in experiment [3], in [4], in experiment [5], in experiment [6] and in experiment [7] was inactive. Further, the outcome in [8], in [9] and in experiment [10] was inactive.
